“And” between values parts separate entries of the source, which are not always exact repeats. Equal values may be shown once. Inconclusive results are not listed. The source made the active and inactive calls. Unless noted, the call rests on the fitted dose curve; in most records, active means well fitted curve in the direction sought with a large enough effect; inconclusive means small, poorly fitted or top-dose-only effect, or another doubt; inactive means no such curve, though single readings can be large; an effect the other way counts as inactive or inconclusive.
Columns and labels:
[1] = Cell Viability - MRC5 (AID 434; calls by dose curve;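 further: potency means the concentration at half of the fitted maximal effect; cells exposed to compound for 40 hours at 37 °C; potency reflects cytotoxicity seen as loss of intracellular ATP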); conditions: MRC5 lung fibroblast viability, qHTS
In short: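 Decrease in intracellular ATP, quantified by luciferase light output, reflects compound toxicity toward MRC5 cells exposed for 40 hr in complete culture medium. Concentration-response curves, scaled between DMSO and 100 uM tamoxifen, gave AC50 values.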

[2] = molecular target: Mitogen-activated protein kinase 10 (Mus musculus) (UniProt Q61831); experiment: JNK3 AlphaScreen Assay (AID 530; active means well fitted curve in either direction with a large enough effect, not every such curve was filed as active;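 further: kinase came from lysate of stimulated human HepG2 cells; signal reports phosphorylation of biotinylated GST-cJun 1-79 at Ser73 with 10 µM ATP; on the % scale 0 is the no-effect control and ±100 the full control effect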); conditions: JNK3 lysate, c-Jun phosphorylation; series mostly up to 57.1 µM
In short: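 Biotinylated GST-cJun(1-79) served as substrate for JNK3 in HepG2 lysates stimulated with IL-1beta and TNF-alpha. ATP was 10 uM final, pH 7.6. Ser73 phosphorylation was quantified by AlphaScreen (680 nm excitation).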

[3] = Cell Viability - HUV-EC-C (AID 542); conditions: HUV-EC-C endothelial cell viability, qHTS; series mostly up to 92.2 µM; further: on the % scale 0 is the no-effect control and ±100 the full control effect; nearly all actives have a fitted effect of over 35% in size
In short: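 Concentration-dependent ATP loss in HUV-EC-C cells is the measure. Exposure lasts 40 hr at 37 °C; luminescence follows CellTiter-Glo addition, and Hill fits give AC50.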

[4] = Cell Viability - Mesenchymal (AID 546); conditions: mesenchymal cells viability, qHTS; series mostly up to 91.7 µM;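 further: cells exposed to compound for 40 hours before reading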
In short: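 In this qHTS cytotoxicity format, glomerulus-derived human mesenchymal kidney cells received compound for 40 hr, then luciferase-based ATP quantitation. Concentration-response data were fitted with the Hill equation.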

[5] = Cellular Toxicity (caspase-3) HepG2 (AID 654); conditions: HepG2 caspase-3 activation, luminescence, 0% = DMSO only, 100% = tamoxifen; series mostly up to 92.2 µM;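 further: cells exposed to compound for 16 hours before reading; 0% = DMSO alone and 100% = caspase signal from 100 µM tamoxifen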
In short: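 Concentration-response AC50 values reflect caspase-3/7 induction in HepG2 cells after 16 hours of compound exposure, quantified by luminescence from liberated aminoluciferin and referenced to 100 uM tamoxifen as full stimulation.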

[6] = Cellular Toxicity (caspase-3) Jurkat (AID 655); conditions: Jurkat caspase-3 activation, luminescence; caspase-3 activation: at 92.2 µM (top of the series), DMSO = 0%, tamoxifen = 100%;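 further: cells exposed to compound for 16 h at 37 °C before reading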
In short: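 5000 Jurkat cells/well; compound 16 hr, 37 °C; Caspase-Glo 3/7 added, 20 min RT; luminescence read. Norm: DMSO = 0%, tamoxifen 100 uM = 100%. AC50, Hill model.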

[7] = Cellular Toxicity (caspase-3) BJ (AID 658); conditions: BJ fibroblasts, luminescence, normalized: DMSO 0%, staurosporine 100%; series mostly up to 91.7 µM
In short: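 Plated BJ cells (1000/well) rested 5 hr, received compound for 16 hr at 37 °C, then Caspase-Glo 3/7 reagent for 1 hr at room temperature before luminescence reading.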

[8] = Cellular Toxicity (caspase-3) H-4-II-E (AID 663); conditions: H-4-II-E rat hepatoma; Potency: caspase-3 activation; series mostly up to 92.2 µM;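 further: cells exposed to compound for 16 hr before readout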
In short: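 Caspase 3/7 activation measured in H-4-II-E cells in complete culture medium after 16 hr treatment at 37 °C, using luciferase-coupled substrate readout; AC50 values come from Hill-equation fits of normalized concentration-response data.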

[9] = Cellular Toxicity (caspase-3) Hek293 (AID 664); conditions: HEK293 caspase-3 activation, DMSO = 0%, 100 µM tamoxifen = 100%; at 92.2 µM (top of the series);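 further: cells exposed to compound for 16 h at 37 °C before readout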
In short: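 Apoptosis readout: Caspase-Glo 3/7 signal in human HEK293 cells following 16-hour compound incubation. Responses scaled between DMSO baseline and 100 uM tamoxifen.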

[10] = Cellular Toxicity (caspase-3) N2a (AID 665); conditions: N2a cells, luminescence, normalized: DMSO 0%, 10 µM staurosporine 100%; series mostly up to 92.2 µM;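 further: compound exposure lasted 16 h at 37 °C before readout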
In short: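 Concentration-response qHTS: compound-induced caspase-3/7 luminescence in N2a cells (16 h, 37 °C), relative to DMSO and 10 uM staurosporine controls; AC50 obtained using the standard Hill equation.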

[11] = Cellular Toxicity (caspase-3) Renal Proximal Tubule (AID 667); conditions: renal proximal tubule cells; series mostly up to 91.7 µM;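 further: cells exposed to compound for 16 hours at 37 °C before detection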
In short: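 AC50 derived by standard Hill fit of concentration-response data, normalized between DMSO basal and 10 uM staurosporine as 100% stimulation. Cells: primary rat kidney proximal tubule, 16 h treatment at 37 °C.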

[12] = MultiTox-Fluor Cytotoxicity Assay - LYMP1-003 - Dead Cells (AID 961); conditions: LYMP1-003 lymphoblastoid cells, dead-cell protease fluorescence; series mostly up to 92.2 µM; further: nearly all actives have a fitted effect of over 70% in size
In short: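 Dead-cell protease release, detected as bis-AAF-R110 fluorescence at 485/520 nm, was measured in LYMP1-003 cells after 16 h compound treatment at 37 C. AC50 values came from Hill-modeled qHTS curves normalized to DMSO (0%) and 15 uM tetraoctylammonium bromide (100%).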

[13] = MultiTox-Fluor Cytotoxicity Assay - LYMP1-003 - Live Cells (AID 962); conditions: LYMP1-003 lymphoblastoid cells, MultiTox-Fluor live-cell protease fluorescence; series mostly up to 92.2 µM;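 further: cells exposed to compound for 16 hours at 37 °C; 0% = DMSO only and full loss = 92 µM tetraoctylammonium bromide; cytotoxic hits lower the live-cell protease signal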
In short: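 Human lymphoblastoid line LYMP1-003 in complete culture medium, treated 16 hr with titrated compounds. Viable cells quantified via cell-permeant GF-AFC substrate fluorescence; AC50 derived by Hill fitting.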

[14] = molecular target: Peroxisome proliferator-activated receptor gamma (Homo sapiens) (UniProt P37231); experiment: qHTS assay for small molecule agonists of peroxisome proliferator-activated receptor gamma signaling (AID 588536; active means well fitted curve in the direction sought with a large enough effect in the signal ratio, with a control signal flat, not every such curve was filed as active; the % refers to the signal ratio;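 further: 0% = DMSO basal wells and 100% = rosiglitazone at 2 µM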); conditions: HEK293 PPARg-UAS-bla, beta-lactamase ratio, 16 h, percent of rosiglitazone response, DMSO as zero; series mostly up to 76.7 µM
In short: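 This is an agonist-mode beta-lactamase reporter assay in HEK293 PPAR-gamma-UAS-bla cells with 1% charcoal/dextran FBS. Compound titrations ran 16 h at 37 C before CCF4 detection. EC50 and efficacy are Hill fits scaled to 2 uM rosiglitazone (100%) and DMSO basal.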

[15] = qHTS assay for cell viability of HEK293 cells (AID 743288); conditions: ATP luminescence (CellTiter-Glo), 18 h, hits give low values; further: on the % scale 0 is the no-effect control and ±100 the full control effect; nearly all actives have a fitted effect of over 50% in size
In short: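 Viable-cell counts were inferred from luciferase-based ATP content in HEK293 cells seeded at 2,000/well, pre-incubated ≥5 h, then dosed with DMSO-solubilised compounds for 18 h at 37 C.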

[16] = qHTS assay for cell viability of the p53RE-bla HCT-116 cell line (AID 743292); conditions: p53RE-bla HCT-116 viability, ATP luminescence, 16 h; series mostly up to 95 µM; further: on the % scale 0 is the no-effect control and ±100 the full control effect; nearly all actives have a fitted effect of over 55% in size
In short: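 Intracellular ATP of p53RE-bla HCT-116 cells measured by luciferase luminescence following 16 h compound incubation at 37 C; DMSO-only wells served as vehicle controls.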

[17] = molecular target: Nuclear receptor subfamily 1 group I member 2 (Rattus norvegicus) (UniProt Q9R1A7); experiment: qHTS assay for small molecule activators of the rat pregnane X receptor (rPXR) signaling pathway (AID 651751; call rule not given here; further: 0% is about no effect); conditions: rPXR reporter cells, luciferase (One-Glo), 24 h
[18] = Cellular Toxicity (caspase-3) SK-N-SH (AID 661); conditions: SK-N-SH caspase-3 activation, qHTS; series mostly up to 91.7 µM
In short: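 Apoptosis readout in SK-N-SH neuroblastoma: Caspase-Glo 3/7 luminescence following 16 hr treatment in complete culture medium. Normalization used DMSO and 10 uM staurosporine controls.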

[19] = Cell Viability - LYMP2-013 (AID 970); conditions: LYMP2-013 lymphoblastoid cells viability; series mostly up to 92.2 µM;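 further: 0% = DMSO only and full inhibition = tetraoctylammonium bromide control; nearly all actives have a fitted effect of over 55% in size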
In short: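 In complete culture medium, human lymphoblastoid cells were dosed for 24 hr at 37 C, with tetraoctylammonium bromide (6.4pM to 92 uM) as positive control. Viability reflects luciferase-based ATP signal; AC50 derived from concentration-response curves.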

[20] = qHTS assay for environmental chemicals that activate the Aryl hydrocarbon Receptor (AhR) signaling pathway (AID 651777); conditions: 1A2-DRE human hepatoma cells, luciferase, 24 h; activation: hits give high values; further: % of control where 0% means no effect; nearly all actives have a fitted effect of over 15% in size
In short: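 Measured luciferase activity, read 30 min after One-Glo addition at room temperature, from human hepatoma cells bearing a dioxin response element–CYP1A2 promoter reporter and exposed to compound for 24 hr at 37 C.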

Chain of Peroxisome proliferator-activated receptor gamma (Homo sapiens) (P37231 whole entry, looked up): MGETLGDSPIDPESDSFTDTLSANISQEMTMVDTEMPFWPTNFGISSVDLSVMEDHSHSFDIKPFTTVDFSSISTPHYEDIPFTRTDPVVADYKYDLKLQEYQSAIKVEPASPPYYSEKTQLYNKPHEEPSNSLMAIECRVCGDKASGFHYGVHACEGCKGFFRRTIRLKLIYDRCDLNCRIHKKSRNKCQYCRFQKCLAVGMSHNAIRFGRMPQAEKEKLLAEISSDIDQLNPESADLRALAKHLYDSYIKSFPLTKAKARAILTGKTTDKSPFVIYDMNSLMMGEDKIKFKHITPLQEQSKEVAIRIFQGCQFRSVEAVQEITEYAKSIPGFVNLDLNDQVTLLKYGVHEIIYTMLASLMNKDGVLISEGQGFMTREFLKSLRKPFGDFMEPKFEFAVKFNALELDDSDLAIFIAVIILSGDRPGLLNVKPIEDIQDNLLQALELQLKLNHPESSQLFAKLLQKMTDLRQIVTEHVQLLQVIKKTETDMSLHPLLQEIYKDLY
Chain of Nuclear receptor subfamily 1 group I member 2 (Rattus norvegicus) (Q9R1A7 whole entry, looked up): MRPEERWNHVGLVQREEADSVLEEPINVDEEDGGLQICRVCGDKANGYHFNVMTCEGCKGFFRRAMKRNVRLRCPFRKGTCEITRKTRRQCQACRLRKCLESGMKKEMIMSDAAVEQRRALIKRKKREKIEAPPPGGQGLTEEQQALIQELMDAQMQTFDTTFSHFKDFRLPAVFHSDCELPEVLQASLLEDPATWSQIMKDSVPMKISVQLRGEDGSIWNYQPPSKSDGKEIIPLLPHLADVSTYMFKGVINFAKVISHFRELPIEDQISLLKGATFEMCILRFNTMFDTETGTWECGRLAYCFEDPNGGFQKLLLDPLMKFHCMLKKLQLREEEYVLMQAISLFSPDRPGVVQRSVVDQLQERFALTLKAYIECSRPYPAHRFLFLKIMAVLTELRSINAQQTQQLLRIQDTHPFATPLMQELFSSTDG

O=C(O)CCl
inactive: Potency [1] > 92 µM | Potency [2] | Potency [3] | Potency [4] | outcome [5] | caspase-3 activation [6] -0.292% | outcome [7] | Potency [8] | caspase-3 activation [9] -1.43% | outcome [10] | outcome [11] | Potency [12] | outcome [13] | outcome [14] | max response [15] -4.45% | Potency [16] | max response [17] 9.97%

Brc1cccc(-c2ccccc2)c1
inactive: Potency [1] > 92 µM | Potency [2] | Potency [3] | Potency [4] | outcome [5] | caspase-3 activation [6] 1.47% | outcome [7] | Potency [18] | Potency [8] | caspase-3 activation [9] -1.08% | outcome [10] | outcome [11] | Potency [12] | outcome [13] | Potency [19] | activation [20] -0.116% | max response [17] 2.39%

CCNCC
inactive: Potency [1] > 92 µM | Potency [2] | Potency [3] | Potency [4] | outcome [5] | caspase-3 activation [6] 0.736% | outcome [7] | Potency [18] | Potency [8] | caspase-3 activation [9] 1.2% | outcome [10] | outcome [11] | Potency [12] | outcome [13] | Potency [19] | outcome [14] | activation [20] -0.962% | max response [15] 7.41% | Potency [16] | max response [17] 0.38%

O=[N+]([O-])c1cccc2c([N+](=O)[O-])cccc12
inactive: Potency [1] > 92 µM | Potency [2] | Potency [3] | Potency [4] | outcome [5] | Potency [18] | Potency [8] | caspase-3 activation [9] -0.427% | outcome [10] | outcome [11] | Potency [12] | outcome [13] | Potency [19] | outcome [14] | activation [20] 0.19% | max response [15] -6.41% | Potency [16] | max response [17] -2.66%

c1ccc(C2CO2)cc1 (stereo not drawn)
inactive: Potency [1] > 92 µM | Potency [2] | Potency [3] | Potency [4] | outcome [5] | caspase-3 activation [6] 1.66% | outcome [7] | Potency [18] | Potency [8] | caspase-3 activation [9] -0.153% | outcome [11] | Potency [12] | outcome [13] | Potency [19] | outcome [14] | activation [20] 0.299% | max response [15] -9.74% | Potency [16] | max response [17] -1.42%

C=C(Cl)CCl
inactive: Potency [1] > 92 µM | Potency [2] | Potency [3] | Potency [4] | outcome [5] | caspase-3 activation [6] 1.48% | outcome [7] | Potency [18] | Potency [8] | caspase-3 activation [9] 0.722% | outcome [10] | outcome [11] | outcome [13] | outcome [14] | max response [15] -2.76% | max response [17] 1.93%

ClCCCCl
inactive: Potency [1] > 92 µM | Potency [2] | Potency [3] | Potency [4] | outcome [5] | caspase-3 activation [6] 2.19% | outcome [7] | Potency [18] | Potency [8] | caspase-3 activation [9] -1.63% | outcome [10] | outcome [11] | Potency [12] | outcome [13] | Potency [19] | outcome [14] | activation [20] -1.95% | max response [15] 2.44% | Potency [16] | max response [17] -3.7%

CC12CC1(C)C(=O)N(c1cc(Cl)cc(Cl)c1)C2=O (stereo not drawn)
inactive: Potency [1] > 92 µM | Potency [2] | Potency [3] | Potency [4] | outcome [5] | caspase-3 activation [6] -1.16% | outcome [7] | Potency [8] | caspase-3 activation [9] 1.47% | outcome [10] | outcome [11] | Potency [12] | outcome [13] | Potency [19] | outcome [14] | activation [20] -0.0704% and 1.05% | max response [15] 5.03% and -17.6% | Potency [16] | max response [17] 12.6% and 11%

CC(C)CC(C)N (stereo not drawn)
inactive: Potency [1] > 92 µM | Potency [2] | Potency [3] | Potency [4] | outcome [5] | caspase-3 activation [6] 1.95% | outcome [7] | Potency [18] | Potency [8] | caspase-3 activation [9] 1.99% | outcome [10] | outcome [11] | Potency [12] | outcome [13] | Potency [19] | outcome [14] | activation [20] 0.111% | max response [15] 1.65% | Potency [16] | max response [17] 0.275%

Clc1ccc(C(Cl)(Cl)Cl)c(Cl)c1
inactive: Potency [1] > 92 µM | Potency [2] | Potency [3] | Potency [4] | outcome [5] | caspase-3 activation [6] -1.19% | Potency [18] | Potency [8] | caspase-3 activation [9] 0.186% | outcome [10] | outcome [11] | Potency [12] | outcome [13] | Potency [19] | outcome [14] | activation [20] -1.61% | max response [15] -3.16% | Potency [16] | max response [17] -3.95%

[O-][Cl+]O
inactive: Potency [1] > 92 µM | Potency [2] | Potency [3] | Potency [4] | outcome [5] | caspase-3 activation [6] 0.134% | outcome [7] | Potency [18] | Potency [8] | caspase-3 activation [9] 1.6% | outcome [10] | outcome [11] | Potency [12] | outcome [13] | outcome [14] | activation [20] 0.878% | max response [15] -2.54% | Potency [16]

Cc1ccccc1[N+](=O)[O-]
inactive: Potency [1] > 92 µM | Potency [2] | Potency [3] | Potency [4] | caspase-3 activation [6] 0.646% | outcome [7] | Potency [18] | caspase-3 activation [9] -0.618% | outcome [10] | outcome [11] | Potency [12] | Potency [19] | outcome [14] | activation [20] -1.35% | Potency [16] | max response [17] -2.44%

C=CC=O
inactive: Potency [1] > 92 µM | Potency [2] | Potency [3] | Potency [4] | Potency [18] | Potency [8] | caspase-3 activation [9] 0.46% | Potency [12] | outcome [13] | Potency [19] | outcome [14] | activation [20] 1.3% | Potency [16] | max response [17] 1.01%

— PubChem BioAssay (NCATS)
